Among all 410,000 compounds or so, about 18,000 (4.4%) were called active. About 7% were inconclusive and are not listed. For the sample, actives were picked, then their nearest neighbours and some compounds at random. Values without a mark were called inactive. Rule as the data show it: active = activity change below about -60%; inconclusive = no clear call, values can overlap the other calls; inactive = above about -39%.
assay: qHTS Assay for inhibitors of the human cytomegalovirus (HCMV); conditions: HFF cells, HCMV-luciferase reporter, 72 h; at 57.5 µM; hits give low values
How it was run: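 After 16 h attachment at 37C, HFF cells received test compound and HCMV-luciferase (1 PFU/cell); reporter luminescence read 72 h later, data normalized against buffer-only and known inhibitor Salinomycin.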
% is scaled to controls: 0 for no effect and ±100 for the full control effect.

Compound	activity change, negative = inhibition
Cn1c(CCc2ccccc2)nnc1SCC(N)=O	8.58%
CC(=NNC(=O)c1ccncc1)c1ccc(Cl)c(Cl)c1	-31%
COC1=C[C@@H]2[C@@H]3Cc4ccc(OC)c(O)c4[C@]2(CCN3C)CC1=O	-68% (active)
CC1=NNC(=O)C1CC(=O)N/N=C/c1ccncc1 (stereo not drawn)	42.5%
O=C1CSc2ccc(S(=O)(=O)NCc3ccccc3)cc2N1	0%
Cc1ccc(C)c(S(=O)(=O)n2nc(C)c(S(=O)(=O)N3CCC(C)CC3)c2C)c1	-3.95%
CCOC(=O)c1ccc(NC(=O)CCn2cnnn2)cc1	20.5%
C=CCSC1=C(C#N)C(c2cc(Br)c(O)c(OC)c2)CC(=O)N1 (stereo not drawn)	-10.5%
CC(C)CCN(C(=O)Nc1ccc(Cl)c(Cl)c1)C(C)c1cccs1 (stereo not drawn)	15.6%
COc1ccc(CNC(=O)COc2cccnc2[N+](=O)[O-])cc1	1.06%
CC1CC(C)CN(C(=O)CSc2ccsc2[N+](=O)[O-])C1 (stereo not drawn)	-70.8% (active)
O=C(NC1CCC(O)CC1)c1ccccc1OCc1ccc(F)cc1 (stereo not drawn)	-22.6%
CCOc1cc(N2CCOCC2)c(OCC)cc1NC(=O)C1=NN(c2cccc(C)c2)C(=O)CC1	-25.4%
Cc1ccc(S(=O)(=O)N2CCCCC2)cc1NC(=O)[C@@H]1CCCN1C(=O)c1cccs1	0%
Cn1c(SCC(=O)N2CCCc3ccccc32)nc2ccccc2c1=O	-79.6% (active)
CCCC(=O)Nc1ccc2oc(-c3ccc(O)c(Br)c3)nc2c1	94.7%
Cc1ccc(S(=O)(=O)N(C)C)cc1NC(=O)CN1c2cccc3cccc(c23)S1(=O)=O	-17.7%
[O-][n+]1onc2c1CCc1[nH]c(-c3ccccc3)nc1-2	-99.3% (active)
CCc1ccc(CN(Cc2ccco2)C(=O)COc2ccc(Cl)c(C)c2)cc1	-9.02%
COc1ccc(F)c(-c2nc(CN3CCC(c4ccccc4)CC3)c(C)o2)c1	-14%
CC1CCCCC1NC(=O)COC(=O)Cc1ccc(Cl)cc1 (stereo not drawn)	26.8%

Compound	activity change, negative = inhibition
O=C(Nc1ccc(C(=O)OCc2cc(=O)n3nc(C4CC4)sc3n2)cc1)c1ccc(F)cc1	7.95%
COc1cccc(CNCc2c(C(=O)O)n(Cc3ccc(C)cc3)c3cc(C)ccc23)c1OC	3.78%
CCC(c1nnnn1C1CCCC1)N(Cc1cccs1)Cc1cc2cccc(C)c2[nH]c1=O (stereo not drawn)	-63.3% (active)
Cc1cccc(NS(=O)(=O)c2ccc(C)c(C(=O)NCC(c3ccccc3)N(C)C)c2)c1 (stereo not drawn)	-101% (active)
O=C(COC(=O)c1ccccc1F)Nc1cc(S(=O)(=O)N2CCOCC2)ccc1N1CCCC1	-28.5%
O=C(Nc1ccccc1C(=O)N1CCOCC1)c1ccc(Cl)cc1	8.32%
CCOc1ccc(NC(=O)CN(C)C(=O)c2c(C)noc2C)cc1OCC	-5.36%
COc1cccc(C(NC(C)=O)c2nc(-c3ccccc3OC)cs2)c1 (stereo not drawn)	28.9%
O=C(c1ccc2c(c1)N(Cc1ccccc1)C(=O)c1ccccc1S2(=O)=O)N1CCC(Cc2ccccc2)CC1	4.82%
O=C(c1ccc(Cl)cc1)N1N=C(c2ccccn2)CC1(O)C(F)(F)F (stereo not drawn)	-98.8% (active)
Cc1ccc(Nc2c(-c3ccc(Cl)cc3)nc3sccn23)c(C)c1	-23.6%
CC(C)c1ccc(NC(=O)C2CCN(c3nc(-c4ccc(C(C)C)cc4)no3)CC2)cc1	-71.9% (active)
COC1=CC=C2[C@H]3Cc4ccc(OC)c5c4[C@@]2(CCN3C)C1O5 (stereo partly drawn)	23.5%
CC(C)NC(=O)C(=O)NCCCOC(C)C	-7.97%
N#Cc1cccc(CN2CCC(=O)N([C@H](CO)c3ccccc3)CC2)c1	-24.2%
O=C(Cc1cccs1)N(CC1CCCO1)C1(C(=O)NC2CCCCC2)CCCCC1 (stereo not drawn)	-20.9%
COc1cc(NS(=O)(=O)c2ccc3c(c2)OCC(C(=O)N2CCCC2)O3)cc(OC)c1 (stereo not drawn)	-21.9%
CCc1ccc(OCC(=O)N2CCN(CC(=O)Nc3ccccc3Cl)CC2)cc1	11.8%
CC(=O)c1ccc(NC(=O)N[C@@H](Cc2ccccc2)C(=O)O)cc1	23.2%
COC(=O)[C@@]1(Cc2ccc(F)cc2)[C@H]2c3cc(C(=O)N4CCCC4)n(C[C@H](O)CO)c3C[C@H]2CN1C(=O)c1ccccc1	5.98%
CCOC(=O)c1cc2c(=O)[nH]c(C(Cl)(Cl)Cl)nc2o1	-14.4%

Compound	activity change, negative = inhibition
O=C(NNc1nc(N2CCCC2)nc(N2CCCC2)n1)c1ccccc1	-66.4% (active)
O=C(Nc1ccccc1C(=O)N1CCOCC1)c1ccc(CSc2ccccc2)cc1	-24.2%
COC(=O)C1(O)CC(C(C)C)=NN1C(=O)c1ccc(Cl)cc1 (stereo not drawn)	27.1%
CC(C)c1nc(SCC(=O)Nc2cccc(C(=O)O)c2)c2c3c(sc2n1)CCCC3	-5.06%
Cc1cccc(NC(=O)N2CCN(C)c3ncccc32)c1C	12%
Cc1ccc(CC2CC(=O)N(c3nc(C)cc(C)n3)C2=O)cc1 (stereo not drawn)	-6.32%
Cc1cc(NC(=O)COn2nnc3ccccc32)no1	29.8%
Cc1ccc(Cl)cc1NC(=O)CSc1nccn1C	-11.3%
Fc1cccc(-n2ncc3c2ncn2nc(-c4ccccc4Cl)nc32)c1	-25.2%
Cc1ccc(S(=O)(=O)N(C)C)cc1NC(=O)COC(=O)c1c(C)noc1C	-108% (active)
Cc1cc(-c2ccc(S(=O)(=O)N3CCN(c4cccc(C(F)(F)F)c4)CC3)s2)on1	-38.1%
CCc1ccc2oc(-c3ccc(C)c(NC(=O)/C=C/c4ccco4)c3)nc2c1	34.4%
COc1ccc(NC(=O)Cn2c(=O)n(Cc3ccc(C(=O)NCc4ccccc4Cl)cc3)c(=O)c3ccccc32)cc1	-25.8%
O=C(CCc1nc2sc3c(c2c(=O)[nH]1)CCCC3)NCC(=O)Nc1ccccc1Br	-4.74%
CCOC(=O)c1ccc(N2C(=O)c3n[nH]c(C)c3C2c2ccc(O)c(OC)c2)cc1 (stereo not drawn)	-24.9%
O=C(NCC1CCCO1)c1ccc(S(=O)(=O)Nc2ccc(F)cc2)cc1 (stereo not drawn)	-30.8%
CC1CCCN(CCOCCOc2ccccc2-c2ccccc2)C1 (stereo not drawn)	-71.7% (active)
CCC(=O)N1CCc2cc(S(=O)(=O)NCCC(=O)Nc3cccc(C)c3C)ccc21	4.12%
Cc1cc(NC(=O)CS(=O)(=O)c2cn(C)c3ccccc23)no1	-74.2% (active)
O=C(Cn1c(=O)n(Cc2cccs2)c(=O)c2cccnc21)Nc1ccc(F)cc1	-5.11%
CCc1cc2c(cc3c(=O)n(CC(=O)N4CCN(c5cc(Cl)ccc5C)CC4)ncn32)s1	85.8%

Compound	activity change, negative = inhibition
COc1ccc(CN2CCc3nc(Nc4ccccc4)ncc3C2)c(OC)c1OC	-16.7%
N#Cc1ccccc1Sc1ccccc1C(=O)OCC(=O)NC1CCCCC1	-31.3%
CCCCNC(=O)c1onc(CSc2cccc(OC)c2)c1C(=O)O	31.1%
COc1cc(NC(=O)CN2CCN(S(=O)(=O)c3ccc(Br)cc3)CC2)cc(OC)c1	10.7%
COc1cc(CN(C(=O)c2ccccc2Br)c2ccccn2)cc(OC)c1OC	-1.41%
O=C(CSc1cccc2cccnc12)N/N=C/c1cccnc1	-101% (active)
Cc1ccc(N(Cc2ccccc2O)C(=O)c2ccccc2F)cc1	-8.68%
Cc1cccc2cc(CN(Cc3cccs3)C(=S)NCc3ccco3)c(=O)[nH]c12	-16.3%
O=C(NCC(c1cccs1)N1CCOCC1)c1cc(Cl)ccc1[N+](=O)[O-] (stereo not drawn)	-16.2%
CCCCOC(=O)CCCc1ccc([N+](=O)[O-])cc1[N+](=O)[O-]	-14.8%
O=C(/C=C/c1ccccc1[N+](=O)[O-])OCC(=O)N1CCCC1	11.1%
O=C(CSc1ccccc1F)NC1CCS(=O)(=O)C1 (stereo not drawn)	-105% (active)
CN(CC(=O)Nc1ccc(C(N)=O)cc1)S(=O)(=O)c1ccc2c(c1)OCCO2	21.6%
Cc1ccc(O)c(NC(=O)CCS(=O)(=O)c2nc(-c3ccc4c(c3)OCO4)cc(C(F)(F)F)n2)c1	14.6%
CC(C)NC(=O)c1nn(-c2ccccc2F)nc1CO	-26.3%
Cc1ccc(S(=O)(=O)N(C)C)cc1NC(=O)COC(=O)C1COc2ccccc2O1 (stereo not drawn)	19%
Fc1ccc(C(Nc2ccc(Cl)c(C(F)(F)F)c2)c2nnc(-c3ccccc3)o2)cc1 (stereo not drawn)	-0.379%
COc1ccc(SCc2cc(=O)c3ccc(C)c(C)c3[nH]2)cc1	-8.87%
COCCNC(=O)c1ccc2c(c1)N=C(C)c1cc(C)ccc1S2	-83.7% (active)
CCC1=Nc2cc(C(=O)NCCCOC(C)C)ccc2Sc2ccc(C)cc21	-62.8% (active)
